Rows were chosen to be rich in hits. Some 2.5% of all compounds tested hit in one or more screens of this group.
GRK2 aptamer HTS: inhibitors of human GRK2 displacing RNA aptamer; AID 488847; inhibition of aptamer binding, % at 10 µM; bead flow cytometry, FAM-aptamer displacement from GRK2; actives 0.59% (n = 330,000); P25098;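 active means inhibition of aptamer binding above 40%, roughly 3 SD of noise, on plates passing a quality check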;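 further: median bead fluorescence of bound FAM aptamer so fluorescent compounds give negative values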
Target sequence (P25098 whole entry, looked up): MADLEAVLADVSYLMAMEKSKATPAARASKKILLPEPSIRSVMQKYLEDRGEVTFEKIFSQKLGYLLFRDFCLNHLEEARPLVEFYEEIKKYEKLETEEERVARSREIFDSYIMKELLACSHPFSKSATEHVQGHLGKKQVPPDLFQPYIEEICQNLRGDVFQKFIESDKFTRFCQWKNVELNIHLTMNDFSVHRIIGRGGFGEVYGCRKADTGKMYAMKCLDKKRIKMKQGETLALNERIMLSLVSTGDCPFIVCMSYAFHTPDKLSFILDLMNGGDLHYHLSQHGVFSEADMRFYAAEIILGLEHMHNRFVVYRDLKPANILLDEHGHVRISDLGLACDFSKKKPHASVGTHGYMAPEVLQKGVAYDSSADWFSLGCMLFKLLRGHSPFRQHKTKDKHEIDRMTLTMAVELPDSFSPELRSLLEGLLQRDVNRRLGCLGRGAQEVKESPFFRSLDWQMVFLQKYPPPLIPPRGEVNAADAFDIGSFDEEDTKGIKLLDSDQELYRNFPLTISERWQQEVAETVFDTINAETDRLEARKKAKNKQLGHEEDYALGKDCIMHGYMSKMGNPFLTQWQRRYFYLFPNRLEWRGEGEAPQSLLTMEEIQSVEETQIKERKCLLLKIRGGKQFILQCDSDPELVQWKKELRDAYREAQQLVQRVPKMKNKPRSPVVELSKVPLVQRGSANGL
MEKK3 PB1 HTS: MEKK3-MEK5 PB1 interaction, increase or decrease. AID 1529. actives 1.4% (n = 290,000). binding response (% of control), % at 10 µM. bead-based flow cytometry, Alexa488-MEK5 binding to MEKK3; actives lie on both sides; 0 = blocked by unlabeled MEK5, 100 = vehicle. Q99759;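 active means binding response more than 3 SD above or below the average of its plate-row segment, actives on both sides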;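 further: Alexa488 bead fluorescence after subtracting the streptavidin-only scavenger bead signal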
MEKK2 WT-MEK5: raises or lowers MEK5 binding to wildtype human MEKK2 PB1 domain; Q9Y2U5; bead flow cytometry, Alexa488-MEK5 binding to MEKK2 WT; actives lie on both sides; binding response (% of control), % at 10 µM; actives 1.1% (n = 290,000); in the data active means binding response below about 67% or above about 130%
MEKK2 mut-MEK5: signal of MEK5 binding to mutant human MEKK2 PB1 domain; bead flow cytometry, Alexa488-MEK5 binding to MEKK2 mutant; percent response, % at 10 µM; actives 0.35% (n = 290,000); AID 1530; in the data active means percent response above about 24%, passing the limit was not always enough
MEKK2wt confirm: raises or lowers MEK5 binding to wildtype human MEKK2, retest; shares compounds with MEKK3 PB1 HTS; binding response (% of control), % at 10 µM; bead flow cytometry, Alexa488-MEK5 binding to MEKK2 WT; actives lie on both sides; AID 1892; actives 2.4% (n = 5,900); in the data active means binding response below about 16% or above about 210%; inactive means in between
MEKK2mut-MEK5: signal of MEK5 binding to mutant human MEKK2, retest | AID 1893 | percent response, % at 10 µM | actives 2% (n = 5,900) | shares compounds with MEKK3 PB1 HTS | bead flow cytometry, Alexa488-MEK5 binding to MEKK2 mutant; in the data active means percent response mostly above about 71%, no sharp cut-off; inactive means mostly below about 38%;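 further: higher means compound restores mutant binding toward wildtype level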
MEKK3-MEK5 inh: MEKK3-MEK5 PB1 inhibition, single concentration confirmation. shares compounds with MEKK3 PB1 HTS. bead flow cytometry, Alexa488-MEK5 binding to MEKK3; hits give low values. binding response (% of control), % at 10 µM. actives 1.8% (n = 5,900). AID 1894;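 active means binding response below 72% of control, or above a set upper limit, though filed actives all read lower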;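 further: 100% = DMSO only wells and 0% = binding blocked by excess unlabeled MEK5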
Numbers without * were called inactive; . = not tested or not shown; [ ] = dose if it differs, or a comment.

SMILES | GRK2 aptamer HTS | MEKK3 PB1 HTS | MEKK2 WT-MEK5 | MEKK2 mut-MEK5 | MEKK2wt confirm | MEKK2mut-MEK5 | MEKK3-MEK5 inh
C/C(=N\N=C(N)N)c1cccc([N+](=O)[O-])c1 | 1 | 102 | 121 | -2 | . | . | .
Cc1c(OCC(=O)N[C@@H](CSCc2ccccc2)C(=O)O)ccc2c3c(c(=O)oc12)CCC3 | . | 97 | 100 | 1 | . | . | .
COc1cc(/C=C/C(=O)C2C(=O)C=C(C)OC2=O)cc(OC)c1O (stereo not drawn) | 5 | 135* | 117 | 3 | 104 | -4 | 100
OC(CNC1CCCC1)COc1ccccc1Br (stereo not drawn) | 0 | 105 | 108 | 0 | . | . | .
Cc1noc(C)c1S(=O)(=O)Nc1ccc(C(=O)NC2CCCCC2)cc1 | 3 | 20*[inhibitor] | 33*[inhibitor] | -32 | 101 | 6 | 103
COc1cc(Cl)c(C)cc1NC(=O)COC(=O)C1CC1C (stereo not drawn) | 0 | . | . | . | . | . | .
CCCN(CC(=O)Nc1ccccc1OC)C(=O)C1CCCC1 | 0 | . | . | . | . | . | .
CN(C)CCCN(C(=O)c1ccco1)c1nc2c(F)cccc2s1 | 3 | 62*[inhibitor] | 101 | 68* | 107 | 7 | 102
O=C(NC1CC2CCCC(C1)N2Cc1ccco1)NC12CC3CC(CC(C3)C1)C2 (stereo not drawn) | 0 | 132* | 125 | 6 | 110 | 12 | 105
N#CC1=C(N)Oc2n[nH]c(-c3cccs3)c2C1c1cccnc1 (stereo not drawn) | 0 | 123* | 108 | 6 | 120 | 6 | 92
CCCCNC(=O)COC(=O)CCC(=O)c1ccc(F)cc1 | 0 | 96 | 95 | -1 | . | . | .
Cc1ccc(/C=C2\CCC3=C2OC(N)=C(C#N)C3c2ccc(C)cc2)cc1 (stereo not drawn) | 0 | 118 | 101 | 108* | 92 | -17 | 95
CC(NC(=O)C(=O)N/N=C/c1ccccc1)c1ccccc1 (stereo not drawn) | 3 | 121 | 707* | 564* | 103 | 6 | 102
CCCN1C2CCCC1CC(NC(=O)NC1CCCCC1)C2 (stereo not drawn) | 0 | 2.0*[inhibitor] | 2.0*[inhibitor] | -14 | 101 | 2 | 100
CCOc1ccc2[nH]c3c(c2c1)CNCC3 | 0 | 102 | 158* | 13 | 134 | 23 | 97
CCc1ccc(OC(=O)c2ccn(CC)n2)cc1 | 0 | 104 | 102 | 5 | . | . | .
C/C(=N\NC(=O)COc1ccc(C(C)(C)C)cc1)c1ccc2c(c1)OCCO2 | 3 | 110 | 113 | 21 | . | . | .
Cc1cc(-c2ccccc2)n(-c2ccc(C(=O)N3CCN(c4ncccn4)CC3)cc2)n1 | 0 | 98 | 102 | 0 | . | . | .
Cc1ccc(-c2nn(-c3ccccc3)cc2CNCc2ccccc2)cc1 | 0 | 111 | 193* | 36 | 173 | 34 | 104
CCN(CCO)c1ncnc2onc(-c3ccc(F)cc3)c12 | 0 | 104 | 105 | 2 | . | . | .
CCOC(=O)c1cc2c(=O)n3ccccc3nc2n(C(C)C)c1=NC(=O)c1ccco1 | 1 | 97 | 91 | -3 | . | . | .
CC1CCN(CCOCCOc2ccc(Cl)cc2Br)CC1 | 0 | 106 | 147* | 21 | 158 | 28 | 110
CCOc1ccc(Nc2nc(N3CCCCC3)nc(N3CCCCC3)n2)cc1 | 4 | 78*[inhibitor] | 87 | -7 | 114 | 11 | 108
COC(=O)c1ccc2c(c1)C(C)(C)C(/C=C/c1ccccc1O)=[N+]2C | 3 | 68 | -1.0*[inhibitor] | -8 | 89 | -3 | 87
O=C1C=CC(=O)N1CCCCCCN1C(=O)C=CC1=O | 0 | 106 | 101 | 62* | 104 | -2 | 101
SMILES | GRK2 aptamer HTS | MEKK3 PB1 HTS | MEKK2 WT-MEK5 | MEKK2 mut-MEK5 | MEKK2wt confirm | MEKK2mut-MEK5 | MEKK3-MEK5 inh
O=C(NCc1ccc(N2CCCC2=O)cc1)Nc1cccc2ccccc12 | 0 | 1.0*[inhibitor] | -1.0*[inhibitor] | -9 | 101 | 1 | 103
COc1ccc(/C=C\c2onc(C)c2S(=O)(=O)N2CCC(C(=O)NCc3ccco3)CC2)cc1 | 2 | 130* | 115 | 31 | 107 | 5 | 106
COc1cc(CCCN2C(=S)NC[C@@H]2c2ccccc2)cc(OC)c1OC | 0 | 80*[inhibitor] | 97 | 0 | 107 | 9 | 108
Cc1occc1-c1nnc(SCC(=O)Nc2ccc(F)cc2)n1Cc1ccccc1 | 2 | 2.0*[inhibitor] | 2.0*[inhibitor] | -21 | 96 | -5 | 100
O=C(COC(=O)C1(c2ccc(Cl)cc2)CCCC1)Nc1ncc(C(F)(F)F)cc1Cl | 0 | 99 | 104 | 2 | . | . | .
Cc1nc2ccc(NC(=O)c3cccnc3)cc2s1 | 0 | 50*[inhibitor] | 60 | -13 | 105 | 7 | 104
O=S(=O)(NC(=S)NC1CCCCC1)c1ccccc1 | 4 | 4.0*[inhibitor] | 6.0*[inhibitor] | -23 | 99 | -2 | 100
O=C(NCc1ccc(N2CCCC2=O)cc1)Nc1ccccc1 | 0 | 103 | 103 | 3 | . | . | .
O=C(c1cnn2ccccc12)N1CCN(C2CCCCC2)CC1 | 0 | 95 | 101 | -1 | . | . | .
O=S(=O)(Nc1cccc(Br)c1)c1cccc2nsnc12 | 1 | 103 | 105 | 11 | . | . | .
CCOC(=O)c1cc(CC)sc1NC(=O)c1cc(OC)c(OC)c(OC)c1 | 2 | 119 | 141* | 15 | 105 | -7 | 100
O=C(CSc1nnc(-c2ccco2)o1)N1c2ccccc2CCc2ccccc21 | 2 | 80*[inhibitor] | 85 | -11 | 102 | 7 | 101
COc1ccc(CNCCC(c2ccc(OC(C)C)cc2)c2ccccc2OC)cc1 (stereo not drawn) | 0 | 112 | 193* | 47* | 181 | 41 | 111
CCOC(=O)c1ccc(NC(=O)CN2C(=O)C(CC)SC(CC)C2=O)cc1 (stereo not drawn) | 2 | 148* | 109 | 1 | 103 | 2 | 99
O=C(c1cc(F)ccc1F)C1CCCN(C(=O)CSc2ccccn2)C1 (stereo not drawn) | 4 | 100 | 101 | 6 | . | . | .
O=C(CC1CCCCC1)NCCOc1ccccc1 | 2 | 107 | 107 | -2 | . | . | .
Brc1ccccc1/C=N/Nc1ccc2ccccc2n1 | 2 | 101 | 126 | 15 | . | . | .
COc1cc(/C=C2\SC(=S)N(Nc3ncc(C(F)(F)F)cc3Cl)C2=O)ccc1O | 0 | 93 | 62*[inhibitor] | -6 | 76 | -12 | 98
O=C(OCC(=O)N1CCN(c2ccccc2)CC1)c1cc(Br)ccc1Cl | 3 | . | . | . | . | . | .
Cc1ccc(COC(=O)c2cc(S(=O)(=O)N3CCCCC3)ccc2N2CCOCC2)cc1 | 3 | . | . | . | . | . | .

Screening data: PubChem, NMMLSC
